Data on 26 compounds can be found in ChEMBL document CHEMBL1157539, “Thousands of chemical starting points for antimalarial lead identification” (Nature, 2010).

Holding throughout (assay type): functional
Test [1] deals with Plasmodium falciparum. Briefly: GSK_TCMDC: Inhibition of Plasmodium falciparum 3D7 in whole red blood cells, using parasite LDH activity as an index of growth. Test compounds present at 2uM.
Test [2] deals with Plasmodium falciparum. Put plainly: GSK_TCMDC: Inhibition of Plasmodium falciparum Dd2 in whole red blood cells, using parasite LDH activity as an index of growth. Test compounds present at 2uM.
For test [3], the system named is HepG2. Put plainly: GSK_TCMDC: Percent inhibition of human HepG2 cell line. Test compounds present at 10uM.

As a reminder, the Inhibition is the change of the read-out against control, counted positive when it falls. Read a low Inhibition as a weak effect. For the compound `Cc1ccc2nc(C)cc(Nc3ccccc3O)c2c1.Cl`, the Inhibition in test [1] is 96%; in test [2], 6%; in test [3] it was 0%.
The corresponding values for `Cc1ccc(CON2C(N)=NC(N)=NC2(C)C)c(Cl)c1.Cc1ccc(CON2C(N)=NC(N)=NC2(C)C)cc1Cl` are 91%, 96% and 67%.
As for `COc1ccc2nccc([C@@H](O)CN3CCC(NC(=O)C(c4cc5ccccc5o4)N4CCN(Cc5ccccc5)CC4)CC3)c2c1` (stereo partly drawn), the Inhibition in test [1] worked out at 91%; in test [2], 75%; in test [3], 30%.
In the case of `O=C(Nc1ccc(-n2ccc(C(F)(F)F)n2)cc1)c1cccs1`, the Inhibition came out at 89% in test [1], 67% in test [2] and 6% in test [3].
As for `NC(=O)c1ccccc1OCC(=O)Nc1ccc(-c2cccc(-c3nc4cc(C(F)(F)F)ccc4[nH]3)c2)cc1`, the Inhibition in test [1] was found to be 100%; in test [2] it was 11%; in test [3] it was 51%.
The corresponding values for `O=C(NCCCCN1CCC(c2ccc3c(c2OCc2ccncc2)CCCC3)CC1)c1ccc(-c2ccc(C(F)(F)F)cc2)cc1` are 100%, 92% and 96%.
In the same order, the values of `CCC1CCCCN1S(=O)(=O)c1ccc(OC)c(N2CCN(C(=O)C(Cl)(Cl)Cl)CC2)c1` (stereo not drawn) are 89%, 29% and 9%.
In the same order, the values of `Cn1cnc(CCNC(=O)c2ccc(-c3cccc(-c4nc5cc(F)ccc5[nH]4)c3)cc2)c1` are 100%, 24% and 23%.
Regarding `Nc1nccc2ccc(-c3ccc(NC(=O)Nc4cc(C(F)(F)F)ccc4F)cc3)cc12.O=C(O)C(F)(F)F`, the Inhibition worked out at 100% in test [1], 100% in test [2] and 99% in test [3].
`CCCc1ccc(C2CCN(CCCCNC(=O)c3ccc(NC(=O)c4ccc(Cl)cc4)cc3)CC2)cc1`: the Inhibition was found to be 100% in test [1], 100% in test [2] and 39% in test [3].
Consider `O=C(c1csc(-c2cccnc2)n1)N1CCc2cc3nccc(N4CCN5CCC[C@H]5C4)c3cc21`, for which the Inhibition in test [1] is given as 97%; in test [2], 78%; in test [3] it was 0%.
The corresponding values for `CCC(CC)CN1C(=O)C(C)(c2ccccc2)N=C1N.O=C(O)C(F)(F)F` (stereo not drawn) are 84%, 11% and 1%.
On to `CN(C)CC(=O)N(Cc1ccc(Cl)c(Cl)c1)Cc1csc(-c2ccc(CNCc3ccccc3)cc2)n1.O=C(O)C(F)(F)F`, for which the Inhibition in test [1] was 96%; in test [2], 32%; in test [3], 30%.
Turning to `Oc1cc(NC[C@H]2CCC[C@@H]2NCc2cc(Br)cc(Br)c2)nc2ccccc12`, the Inhibition in test [1] is 100%; in test [2] it was 45%; in test [3], 21%.
Regarding `NC1CCN(c2nc(NCCc3ccc(O)cc3)nc(NCc3ccccc3-c3ccc(C(F)(F)F)cc3)n2)CC1.O=C(O)C(F)(F)F`, the Inhibition in test [1] worked out at 100%; in test [2], 72%; in test [3], 18%.
With `O=C(C=Cc1ccc(Cl)c(Cl)c1)NCCCCCN1CCC(CCNC(=O)c2ccc3c(c2)OCO3)CC1`, the Inhibition was determined as 99% in test [1], 2% in test [2] and 35% in test [3].
The corresponding values for `O=C(Nc1cccc(CN2CCCN(Cc3ccsc3)CC2)c1)c1cc2ccccc2s1.O=C(O)C(F)(F)F` are 96%, 29% and 25%.
With `CCCC(C)Nc1nc(C)cc(N[C@@H](Cc2ccccc2)C(=O)NCc2ccc(C)cc2)n1.O=C(O)C(F)(F)F` (stereo partly drawn), the Inhibition in test [1] came out at 100%; in test [2] it was 93%; in test [3], 22%.
In the same order, the values of `COc1ccc(-c2ccc(NC(=O)c3ccc(Cl)cc3)cc2)cc1CN(C)CCN(C)C.O=C(O)C(F)(F)F` are 97%, 61% and 37%.
On to `Cc1c(CC(=O)NCCC2CCN(CCCCCNC(=O)/C=C/c3ccc(Cl)c(Cl)c3)CC2)sc2ccc(Cl)cc12`, for which the values for the Inhibition in test [1], in test [2] and in test [3] were 92%, 8% and 59%, respectively.
Consider `CCCc1cc(NCC)nc(Nc2ccc(F)cc2)n1`, for which the Inhibition in test [1] is given as 86%; in test [2], 36%; in test [3] it was 16%.
In the same order, the values of `CC(C)[C@H](NC(=O)c1ccc(O)c(-c2ccc(Cl)c(Cl)c2)c1)C(=O)NCCN1CCCCC1` are 99%, 98% and 0%.
With `CC(C)CNCc1cccc(-c2cccc(CN(CCN(C)C)C(=O)Nc3ccccc3)c2)c1.O=C(O)C(F)(F)F`, the Inhibition turned out to be 99% in test [1], 62% in test [2] and 34% in test [3].
With `O=C(O)C(F)(F)F.O=S(=O)(NCCN1CCCC1)c1cccc(-c2ccc(CNC3Cc4ccccc4C3)cc2)c1`, the Inhibition in test [1] is given as 99%; in test [2], 74%; in test [3], 79%.
`COC(=O)c1ccc2nc(-c3ccc(/C=C/C(=O)NC4CCN(Cc5ccccc5)CC4)cc3)[nH]c2c1`: the Inhibition in test [1] is on record as 100%; in test [2] it was 88%; in test [3] it was 12%.
In the same order, the values of `Cc1cccc2nc(-c3cccc(-c4cccc(CNCc5cccc(N)c5)c4)c3)[nH]c12.O=C(O)C(F)(F)F` are 100%, 73% and 14%.
